# Measured values reported in PubChem BioAssay AID1159580 (chemical genetic matrix, 2015).
# The campaign covered roughly 5,500 compounds. About 2,000 (36%) were called active. Not shown: some 18% with an inconclusive outcome. The list shows a part of the results. Unmarked numbers belong to inactive results. No stated cut-off is given here; in the data, active means normalized growth mostly below about 0.91 (no sharp cut-off); inconclusive means no clear call, values can overlap the other calls; inactive means mostly above about 0.92.
# Assay: chemical genetic growth profiling, strain panel (AID 1159580);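 further: tested at 20 µM; growth read once vehicle control cultures reached saturation at 30 °C; 1 = growth at the plate median or of vehicle wells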
# Details: growth OD
# [1] = S. cerevisiae deletion strains, locus YAL013W, strain DEP1, stronger effect = lower value
# [2] = S. cerevisiae deletion strains, locus YBR229C, strain ROT2, stronger effect = lower value
# [3] = S. cerevisiae deletion strains, locus YCL061C, strain MRC1, stronger effect = lower value
# [4] = S. cerevisiae deletion strains, locus YDL101C, strain DUN1, stronger effect = lower value
# [5] = S. cerevisiae deletion strains, locus YDR150W, strain NUM1, stronger effect = lower value
# [6] = S. cerevisiae deletion strains, locus YEL061C, strain CIN8, stronger effect = lower value
# [7] = S. cerevisiae deletion strains, locus YGR078C, strain PAC10, stronger effect = lower value
# [8] = S. cerevisiae deletion strains, locus YGR229C, strain SMI1, stronger effect = lower value
# [9] = S. cerevisiae deletion strains, locus YHR030C, strain SLT2, stronger effect = lower value
# [10] = S. cerevisiae deletion strains, locus YHR087W, strain rtc3, stronger effect = lower value
# [11] = S. cerevisiae deletion strains, locus YJR043C, strain POL32, stronger effect = lower value
# [12] = S. cerevisiae deletion strains, locus YJR075W, strain HOC1, stronger effect = lower value
# [13] = S. cerevisiae deletion strains, locus YLR039C, strain RIC1, stronger effect = lower value
# [14] = S. cerevisiae deletion strains, locus YLR058C, strain SHM2 (second series), stronger effect = lower value
# [15] = S. cerevisiae deletion strains, locus YLR085C, strain ARP6, stronger effect = lower value
# [16] = S. cerevisiae deletion strains, locus YLR262C, strain YPT6, stronger effect = lower value
# [17] = S. cerevisiae deletion strains, locus YML094W, strain GIM5, stronger effect = lower value
# [18] = S. cerevisiae deletion strains, locus YMR219W, strain ESC1, stronger effect = lower value
# [19] = S. cerevisiae deletion strains, locus YMR263W, strain SAP30, stronger effect = lower value
# [20] = S. cerevisiae deletion strains, locus YNL128W, strain TEP1, stronger effect = lower value
# [21] = S. cerevisiae deletion strains, locus YNL153C, strain GIM3, stronger effect = lower value
# [22] = S. cerevisiae deletion strains, locus YNL298W, strain CLA4 (second series), stronger effect = lower value
# [23] = S. cerevisiae deletion strains, locus YNL322C, strain KRE1, stronger effect = lower value
# [24] = S. cerevisiae deletion strains, locus YNR030W, strain Alg12, stronger effect = lower value
# [25] = S. cerevisiae deletion strains, locus YOL006C, strain TOP1, stronger effect = lower value
# [26] = S. cerevisiae deletion strains, locus YPL055C, strain LGE1, stronger effect = lower value
# [27] = S. cerevisiae deletion strains, locus YPL241C, strain CIN2, stronger effect = lower value
# [28] = S. cerevisiae deletion strains, locus YPR135W, strain CTF4, stronger effect = lower value
# [29] = S. cerevisiae strains, strain wild type, stronger effect = lower value
# [30] = S. cerevisiae deletion strains, locus YMR307W, strain GAS1, stronger effect = lower value
# [31] = S. cerevisiae deletion strains, locus YAL040C, strain CLN3, stronger effect = lower value
# [32] = S. cerevisiae deletion strains, locus YCL061C, strain MRC1 (second series), stronger effect = lower value
# [33] = S. cerevisiae deletion strains, locus YER002W, strain NOP16, stronger effect = lower value
# [34] = S. cerevisiae deletion strains, locus YNL175C, strain NOP13, stronger effect = lower value
# [35] = S. cerevisiae deletion strains, locus YNL197C, strain WHI3, stronger effect = lower value
# [36] = S. cerevisiae deletion strains, locus YNL224C, strain SQS1, stronger effect = lower value
# [37] = S. cerevisiae deletion strains, locus YOR083W, strain WHI5 (second series), stronger effect = lower value
smiles,measurement,setting,value
COc1ccc(NC(=O)c2cc(C(F)(F)F)cc(C(F)(F)F)c2)cn1,normalized growth,[1],0.964
same,normalized growth,[2],0.938
same,normalized growth,[3],0.968
same,normalized growth,[4],0.928
same,normalized growth,[5],1.05
same,normalized growth,[6],0.942
same,normalized growth,[7],0.92 (active)
same,normalized growth,[8],0.959
same,normalized growth,[9],0.826
same,normalized growth,[10],0.925
same,normalized growth,[11],0.959
same,normalized growth,[12],0.893
same,normalized growth,"S. cerevisiae deletion strains, locus YKL190W, strain CNB1, stronger effect = lower value",0.947
same,normalized growth,[13],0.539 (active)
same,normalized growth,[14],0.926 (active)
same,normalized growth,[15],0.781
same,normalized growth,[16],0.636 (active)
same,normalized growth,[17],0.927
same,normalized growth,[18],0.949
same,normalized growth,[19],0.98
same,normalized growth,[20],0.953
same,normalized growth,[21],0.983
same,normalized growth,[22],0.895
same,normalized growth,[23],0.938 (active)
same,normalized growth,[24],0.9
same,normalized growth,[25],0.867
same,normalized growth,[26],0.963
same,normalized growth,[27],0.908
same,normalized growth,[28],0.611 (active)
same,normalized growth,[29],0.931
COc1cc(C(F)(F)F)cc(C(F)(F)F)c1C(=O)Nc1cc(C(F)(F)F)cc(C(F)(F)F)c1,normalized growth,[1],1.03
same,normalized growth,[2],1.02
same,normalized growth,[3],1.02
same,normalized growth,[4],1.04
same,normalized growth,[5],1
same,normalized growth,[6],1.01
same,normalized growth,[7],1.01
same,normalized growth,[9],1.11
same,normalized growth,[10],1.04
same,normalized growth,[11],1.01
same,normalized growth,[12],1
same,normalized growth,[13],1.03
same,normalized growth,[14],0.998
same,normalized growth,[15],1.03
same,normalized growth,[16],1.01
same,normalized growth,[17],1.08
same,normalized growth,[18],1.01
same,normalized growth,[19],1.01
same,normalized growth,[30],1.01
same,normalized growth,[20],1
same,normalized growth,[21],1.01
same,normalized growth,[22],1.03
same,normalized growth,[23],1.01
same,normalized growth,[24],1.03
same,normalized growth,[25],1.09
same,normalized growth,[26],1.07
same,normalized growth,[27],1.06
same,normalized growth,[28],1.1
same,normalized growth,[29],1.01
CC(=O)OCC1=C(C(=O)O)N2C(=O)C(NC(=O)CSc3ccncc3)C2SC1 (stereo not given),normalized growth,[31],0.974
same,normalized growth,[32],0.991
same,normalized growth,[33],1.02
same,normalized growth,[8],0.99
same,normalized growth,[19],0.974
same,normalized growth,[34],1
same,normalized growth,[35],1
same,normalized growth,[36],1
same,normalized growth,[37],1.02
same,normalized growth,[26],1.01
CC1=C(CC(=O)O)c2cc(F)ccc2/C1=C\c1ccc(S(C)(=O)=O)cc1,normalized growth,[1],1.02
same,normalized growth,[31],0.996
same,normalized growth,[32],0.99
same,normalized growth,[5],0.989
same,normalized growth,"S. cerevisiae deletion strains, locus YDR363W, strain ESC2, stronger effect = lower value",1.02
same,normalized growth,[33],1
same,normalized growth,[8],1.04
same,normalized growth,[30],0.946
same,normalized growth,[21],0.982
same,normalized growth,[34],0.98
same,normalized growth,[35],0.979
same,normalized growth,[36],0.99
same,normalized growth,[23],1
same,normalized growth,[37],0.973
same,normalized growth,[26],1.05
COc1ccc(/C=C2\CSc3ccc(F)cc3C2=O)cc1,normalized growth,"S. cerevisiae deletion strains, locus YAR019C, strain CDC15, stronger effect = lower value",0.955
same,normalized growth,"S. cerevisiae deletion strains, locus YBL105C, strain PKC1, stronger effect = lower value",0.96
same,normalized growth,"S. cerevisiae deletion strains, locus YBR135W, strain CKS1, stronger effect = lower value",0.951
same,normalized growth,"S. cerevisiae deletion strains, locus YBR136W, strain MEC1, stronger effect = lower value",0.971
same,normalized growth,"S. cerevisiae deletion strains, locus YBR160W, strain CDC28, stronger effect = lower value",0.961
same,normalized growth,"S. cerevisiae deletion strains, locus YDL017W, strain CDC7, stronger effect = lower value",0.966
same,normalized growth,"S. cerevisiae deletion strains, locus YDL028C, strain MPS1, stronger effect = lower value",0.931
same,normalized growth,[4],0.968
same,normalized growth,"S. cerevisiae deletion strains, locus YDL108W, strain KIN28, stronger effect = lower value",0.955
same,normalized growth,"S. cerevisiae deletion strains, locus YDL132W, strain cdc53, stronger effect = lower value",0.947
same,normalized growth,"S. cerevisiae deletion strains, locus YDL214C, strain PRR2, stronger effect = lower value",0.932
same,normalized growth,"S. cerevisiae deletion strains, locus YDR052C, strain DBF4, stronger effect = lower value",0.977
same,normalized growth,"S. cerevisiae deletion strains, locus YDR054C, strain cdc34, stronger effect = lower value",0.953
same,normalized growth,"S. cerevisiae deletion strains, locus YDR226W, strain ADK1, stronger effect = lower value",0.965
same,normalized growth,"S. cerevisiae deletion strains, locus YDR477W, strain SNF1, stronger effect = lower value",0.916
same,normalized growth,"S. cerevisiae deletion strains, locus YER123W, strain YCK3, stronger effect = lower value",0.896
same,normalized growth,"S. cerevisiae deletion strains, locus YER133W, strain GLC7, stronger effect = lower value",0.916
same,normalized growth,"S. cerevisiae deletion strains, locus YFL009W, strain cdc4, stronger effect = lower value",0.934
same,normalized growth,"S. cerevisiae deletion strains, locus YFL029C, strain CAK1, stronger effect = lower value",0.947
same,normalized growth,"S. cerevisiae deletion strains, locus YFR003C, strain YPI1, stronger effect = lower value",0.96
same,normalized growth,"S. cerevisiae deletion strains, locus YFR019W, strain FAB1, stronger effect = lower value",0.953
same,normalized growth,"S. cerevisiae deletion strains, locus YFR028C, strain CDC14, stronger effect = lower value",0.93
same,normalized growth,"S. cerevisiae deletion strains, locus YGR040W, strain KSS1, stronger effect = lower value",0.917
same,normalized growth,"S. cerevisiae deletion strains, locus YGR052W, strain FMP48, stronger effect = lower value",0.939
same,normalized growth,"S. cerevisiae deletion strains, locus YGR092W, strain DBF2, stronger effect = lower value",0.925
same,normalized growth,[9],0.771 (active)
same,normalized growth,"S. cerevisiae deletion strains, locus YHR079C, strain IRE1, stronger effect = lower value",0.909
same,normalized growth,"S. cerevisiae deletion strains, locus YHR082C, strain KSP1, stronger effect = lower value",0.949
same,normalized growth,"S. cerevisiae deletion strains, locus YHR205W, strain SCH9, stronger effect = lower value",0.899
same,normalized growth,"S. cerevisiae deletion strains, locus YIL147C, strain SLN1, stronger effect = lower value",0.969
same,normalized growth,"S. cerevisiae deletion strains, locus YJL095W, strain BCK1, stronger effect = lower value",0.9
same,normalized growth,"S. cerevisiae deletion strains, locus YJL128C, strain PBS2, stronger effect = lower value",0.91
same,normalized growth,"S. cerevisiae deletion strains, locus YJL157C, strain FAR1, stronger effect = lower value",0.927
same,normalized growth,"S. cerevisiae deletion strains, locus YJR016C, strain ILV3, stronger effect = lower value",0.973
same,normalized growth,"S. cerevisiae deletion strains, locus YJR066W, strain TOR1 (second series), stronger effect = lower value",0.909
same,normalized growth,"S. cerevisiae deletion strains, locus YJR066W, strain TOR1, stronger effect = lower value",0.874
same,normalized growth,"S. cerevisiae deletion strains, locus YKL048C, strain ELM1, stronger effect = lower value",0.949
same,normalized growth,"S. cerevisiae deletion strains, locus YKL067W, strain YNK1, stronger effect = lower value",0.911
same,normalized growth,"S. cerevisiae deletion strains, locus YKL101W, strain HSL1, stronger effect = lower value",0.927
same,normalized growth,"S. cerevisiae deletion strains, locus YKL193C, strain SDS22, stronger effect = lower value",0.941
same,normalized growth,"S. cerevisiae deletion strains, locus YKL203C, strain TOR2, stronger effect = lower value",1.01
same,normalized growth,"S. cerevisiae deletion strains, locus YLR113W, strain HOG1, stronger effect = lower value",0.763 (active)
same,normalized growth,"S. cerevisiae deletion strains, locus YLR133W, strain CKI1, stronger effect = lower value",0.949
same,normalized growth,"S. cerevisiae deletion strains, locus YLR403W, strain SFP1, stronger effect = lower value",0.928
same,normalized growth,"S. cerevisiae deletion strains, locus YML070W, strain DAK1, stronger effect = lower value",0.91
same,normalized growth,"S. cerevisiae deletion strains, locus YMR001C, strain CDC5, stronger effect = lower value",0.952
same,normalized growth,"S. cerevisiae deletion strains, locus YMR205C, strain PFK2 (second series), stronger effect = lower value",0.942
same,normalized growth,"S. cerevisiae deletion strains, locus YMR277W, strain FCP1, stronger effect = lower value",0.929
same,normalized growth,"S. cerevisiae deletion strains, locus YNL006W, strain LST8, stronger effect = lower value",0.967
same,normalized growth,"S. cerevisiae deletion strains, locus YNL020C, strain ARK1, stronger effect = lower value",0.955
same,normalized growth,"S. cerevisiae deletion strains, locus YNL161W, strain CBK1, stronger effect = lower value",0.951
same,normalized growth,"S. cerevisiae deletion strains, locus YNL183C, strain NPR1, stronger effect = lower value",0.935
same,normalized growth,"S. cerevisiae deletion strains, locus YNL207W, strain RIO2, stronger effect = lower value",0.969
same,normalized growth,"S. cerevisiae deletion strains, locus YNL222W, strain SSU72, stronger effect = lower value",0.952
same,normalized growth,"S. cerevisiae deletion strains, locus YNL307C, strain MCK1 (second series), stronger effect = lower value",0.927
same,normalized growth,"S. cerevisiae deletion strains, locus YOL078W, strain AVO1, stronger effect = lower value",0.94
same,normalized growth,"S. cerevisiae deletion strains, locus YOL136C, strain PFK27, stronger effect = lower value",0.902
same,normalized growth,"S. cerevisiae deletion strains, locus YOR061W, strain CKA2, stronger effect = lower value",0.933
same,normalized growth,"S. cerevisiae deletion strains, locus YOR119C, strain RIO1, stronger effect = lower value",0.95
same,normalized growth,"S. cerevisiae deletion strains, locus YOR231W, strain MKK1, stronger effect = lower value",0.879
same,normalized growth,"S. cerevisiae deletion strains, locus YOR329C, strain SCD5, stronger effect = lower value",0.964
same,normalized growth,"S. cerevisiae deletion strains, locus YPL031C, strain PHO85, stronger effect = lower value",0.914
same,normalized growth,"S. cerevisiae deletion strains, locus YPL153C, strain RAD53, stronger effect = lower value",0.929
same,normalized growth,"S. cerevisiae deletion strains, locus YPL204W, strain HRR25, stronger effect = lower value",0.912
same,normalized growth,"S. cerevisiae deletion strains, locus YPL209C, strain IPL1, stronger effect = lower value",0.959
same,normalized growth,"S. cerevisiae deletion strains, locus YPL256C, strain CLN2, stronger effect = lower value",0.87
same,normalized growth,"S. cerevisiae deletion strains, locus YPR025C, strain CCL1, stronger effect = lower value",0.958
same,normalized growth,"S. cerevisiae deletion strains, locus YPR106W, strain ISR1, stronger effect = lower value",0.962
same,normalized growth,"S. cerevisiae deletion strains, locus YPR111W, strain DBF20, stronger effect = lower value",0.938
same,normalized growth,"S. cerevisiae deletion strains, strain NNK1, stronger effect = lower value",0.962
same,normalized growth,"S. cerevisiae deletion strains, strain TSCII, stronger effect = lower value",0.946
